Screens from PubChem.
Hits are enriched below; roughly 1.2% of the tested compounds scored in any of these assays.
RGS4-Gao reg: modulates binding of RGS4 to human Galphao; Multiplexed bead flow cytometry; actives lie on both sides; binding response (% of control), % at 10 µM; actives 0.33% (n = 220,000); AID 1415; in the data active = binding response below about 49% or above about 150%; inactive = in between;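 note: fluorescent Galphao activated with aluminum fluoride binding bead-coupled RGS4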
Target sequence (P09471 whole entry, looked up): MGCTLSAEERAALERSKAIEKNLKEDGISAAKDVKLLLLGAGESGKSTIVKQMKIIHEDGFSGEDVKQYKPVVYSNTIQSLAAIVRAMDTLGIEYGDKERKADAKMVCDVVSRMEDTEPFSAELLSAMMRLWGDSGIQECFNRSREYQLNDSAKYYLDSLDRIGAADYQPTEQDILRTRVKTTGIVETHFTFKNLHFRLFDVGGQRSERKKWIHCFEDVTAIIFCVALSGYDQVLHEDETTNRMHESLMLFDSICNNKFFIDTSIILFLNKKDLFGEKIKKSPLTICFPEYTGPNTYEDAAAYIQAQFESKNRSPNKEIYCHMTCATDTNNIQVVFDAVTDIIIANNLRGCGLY
Avidin bead fluor: avidin bead compound fluorescence profile; Avidin beads, compound fluorescence 488/530 nm, flow cytometry; stronger effect = higher value; fluorescence (KMESF) at 10 µM; actives 0.38% (n = 220,000); AID 1775; in the data active = fluorescence above about 47
GSH bead fluor: compound fluoresces at 488/530 nm on GSH beads; GSH beads flow cytometry, compound fluorescence 488/530 nm; stronger effect = higher value; fluorescence (KMESF) at 10 µM; actives 0.25% (n = 190,000); AID 1776; in the data active = fluorescence above about 89;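 note: glutathione beads carrying GST-tagged Bcl family fusion proteins plus one bare bead set; values are compound well signal with DMSO vehicle wells as background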
RGS16-Gao: modulates binding between human RGS16 and Galphao | O15492+P09471 | actives 0.38% (n = 220,000) | binding response (% of control), % at 10 µM | bead-based flow cytometry RGS16-Galphao binding, fluorescence; actives lie on both sides;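 note: Galphao activated by GDP with aluminum fluoride before binding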
RGS8-Gao reg: modulates binding of RGS8 to human Galphao; P09471; response (percent of control binding), % at 10 µM; multiplexed bead flow cytometry; actives lie on both sides; actives 0.34% (n = 220,000); in the data active = response below about 60% or above about 140%; inactive = in between;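 note: Galphao activated as the GDP aluminium fluoride complex binding bead-coupled RGS8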
RGS7-Gao reg: human RGS7-Galphao interaction regulation; P09471; Multiplexed bead flow cytometry, RGS7-Galphao binding; actives lie on both sides; binding response (% of control), % at 10 µM; actives 0.35% (n = 220,000); AID 1439; in the data active = binding response below about 49% or above about 150%; inconclusive = no clear call, values can overlap the other calls; inactive = in between;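 note: fluorescent Galphao held in activated GDP-AlF4 state binding bead-coupled RGS7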
RGS4-Gao HTS: modulates binding between human RGS4 and Galphao. shares compounds with RGS16-Gao. multiplexed bead flow cytometry, RGS–Galpha-o binding. RGS4–Galpha-o binding response, % at 10 µM. actives 99% (n = 1,600);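 note: fluorescently labeled Galpha-o bound to GDP with aluminium fluoride binding biotinylated RGS beads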
Avidin counter: counter-screen: compounds disrupting biotin binding to avidin beads | inhibition, % at 10 µM | 1,700 tested, under 10 active | shares compounds with RGS16-Gao | streptavidin beads, fluorescein-biotin binding, flow cytometry;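 active = inhibition above 50%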;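 note: median green fluorescence of gated singlet beads compared with DMSO control wells; 0% = DMSO wells and 100% = complete loss of bead fluorescence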
RGS8-Gao confirm: confirmation of regulators of human RGS8-Galphao interaction | binding response (% of control), % at 10 µM | bead-based flow cytometry RGS8-Galphao binding, fluorescence; actives lie on both sides | shares compounds with RGS16-Gao | actives 3% (n = 1,700) | AID 1836; in the data active = binding response below about 72% or above about 130%; inactive = in between;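 note: Galphao activated as GDP AlF4 complex before binding bead RGS8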
RGS7-Gao single: RGS7-Galphao interaction regulation, single point confirmation | shares compounds with RGS16-Gao | bead-based flow cytometry RGS7-Galphao binding; actives lie on both sides | response (percent of control binding), % at 10 µM | actives 7.8% (n = 1,700) | AID 1837; in the data active = response below about 75% or above about 130%; inactive = in between;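 note: fluorescent Galphao activated with GDP and aluminum fluoride binding bead-coupled RGS7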
RGS16-Gao conf: confirmation of regulators of human RGS16-Galphao interaction; shares compounds with RGS16-Gao; bead-based flow cytometry, RGS16-Galphao binding; actives lie on both sides; response (% of control binding), % at 10 µM; actives 4% (n = 1,700); AID 1838; in the data active = response below about 74% or above about 130%; inactive = in between;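 note: Galphao activated as the GDP aluminium fluoride complex binding bead-coupled RGS16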
RGS4-Gao confirm: RGS4-Galphao interaction regulation, single point confirmation. shares compounds with RGS16-Gao. RGS4-Galphao binding, multiplexed bead flow cytometry; actives lie on both sides. binding response (% of control), % at 10 µM. actives 4% (n = 1,700). AID 1840; in the data active = binding response below about 74% or above about 130%; inactive = in between
RGS19-Gao conf: confirmation of regulators of human RGS19-Galphao interaction; actives 5% (n = 1,700); shares compounds with RGS16-Gao; bead-based flow cytometry RGS19-Galphao binding; actives lie on both sides; response (percent of control binding), % at 10 µM; in the data active = response below about 50% or above about 160%; inactive = in between;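 note: 100% = no compound control and 0% = blank background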
Target sequence (P09471 whole entry, looked up): as above
Target sequence (P49795 whole entry, looked up): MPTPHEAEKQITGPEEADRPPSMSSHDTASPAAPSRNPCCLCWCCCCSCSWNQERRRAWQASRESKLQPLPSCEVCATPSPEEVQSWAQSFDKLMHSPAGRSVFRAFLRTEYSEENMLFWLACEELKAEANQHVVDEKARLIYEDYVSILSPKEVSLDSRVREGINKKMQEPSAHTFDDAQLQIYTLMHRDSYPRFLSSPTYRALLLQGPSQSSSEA
Numbers without * were called inactive; [ ] = another dose, or the depositor's remark. Unless noted, the rule behind the calls is not given here.

Screening COc1cc(OC)cc(C(=O)N[C@H](C(=O)OCC(=O)Nc2ccc(F)c(F)c2F)C(C)C)c1 returned RGS4-Gao reg 98, Avidin bead fluor 8, GSH bead fluor 14, RGS16-Gao 102, RGS8-Gao reg 100 and RGS7-Gao reg inconclusive.
Cc1cccc(C(=O)NNC(=O)C2CCCO2)c1 (configuration not stated) was read as RGS4-Gao reg 21*, Avidin bead fluor -2, GSH bead fluor 24, RGS16-Gao 1.0*, RGS8-Gao reg 12*, RGS7-Gao reg 14*, Avidin counter 1, RGS8-Gao confirm 120, RGS7-Gao single 137*[activator], RGS16-Gao conf 124, RGS4-Gao confirm 132*[activator] and RGS19-Gao conf 135.
For CC1C2NC(=O)N(Cc3ccccc3)C1(C)Oc1ccccc12 (configuration not stated) the results were RGS4-Gao reg 103, Avidin bead fluor 11, GSH bead fluor 11, RGS16-Gao 103, RGS8-Gao reg 102 and RGS7-Gao reg 102.
N#CCCN/N=C(/Cc1nc2ccccc2[nH]1)c1cccc(Cl)c1 was read as RGS4-Gao reg 247*[activator], Avidin bead fluor 9, GSH bead fluor 27, RGS16-Gao 224*[activator], RGS8-Gao reg 169*[activator], RGS7-Gao reg 198*[activator], Avidin counter 1, RGS8-Gao confirm 95, RGS7-Gao single 97, RGS16-Gao conf 93, RGS4-Gao confirm 96 and RGS19-Gao conf 96.
`Cc1cccc(-n2ncc3c(N4CCOCC4)ncnc32)c1` gave RGS4-Gao reg 65, Avidin bead fluor 3, GSH bead fluor 17, RGS16-Gao 9, RGS8-Gao reg 59*, RGS7-Gao reg 63, RGS4-Gao HTS 65*, Avidin counter 2, RGS8-Gao confirm 102, RGS7-Gao single 105, RGS16-Gao conf 103, RGS4-Gao confirm 105 and RGS19-Gao conf 93.
O=C(O)c1cn(Cc2ccccc2)nc1-c1cccnc1 was read as RGS4-Gao reg 102, Avidin bead fluor 11, GSH bead fluor 11, RGS16-Gao 104, RGS8-Gao reg 102 and RGS7-Gao reg 102.
For Cc1ccc(-n2c(C)c([N+](=O)[O-])c3ccc(O)c(CN(C)C)c32)cc1 the results were RGS4-Gao reg 104, Avidin bead fluor 8, GSH bead fluor 12, RGS16-Gao 105, RGS8-Gao reg 103 and RGS7-Gao reg 105.
`CCOC(=O)c1[nH]c(C)c(C(=O)OCC(=O)N2CC(=O)Nc3ccccc32)c1C` gave RGS4-Gao reg 98, Avidin bead fluor 12, GSH bead fluor 20, RGS16-Gao 114, RGS8-Gao reg 103 and RGS7-Gao reg 101.
For CC1=C(C(=O)OCc2ccccc2)C(c2ccsc2)C(C#N)=C(N)O1 (configuration not stated) the results were RGS4-Gao reg 90, Avidin bead fluor 5, GSH bead fluor 23, RGS16-Gao 48, RGS8-Gao reg 80 and RGS7-Gao reg 94.
O=C(CCN1CCOCC1)NNC(=S)NC(=O)c1ccc(Br)cc1 was read as RGS4-Gao reg 98, Avidin bead fluor 24, GSH bead fluor 13, RGS16-Gao 105, RGS8-Gao reg 102 and RGS7-Gao reg 96.
O=C(CN1C(=O)NC2(CCOc3ccccc32)C1=O)Nc1cccc(Cl)c1 (configuration not stated) was read as RGS4-Gao reg 94, Avidin bead fluor 10, GSH bead fluor 15, RGS16-Gao 96, RGS8-Gao reg 79 and RGS7-Gao reg 75.
Screening Cc1ccc(CNC(=O)COC(=O)c2c(C)noc2C)cc1 returned RGS4-Gao reg 157*[activator], Avidin bead fluor 5, GSH bead fluor 29, RGS16-Gao 142, RGS8-Gao reg 132, RGS7-Gao reg 142, Avidin counter 1, RGS8-Gao confirm 101, RGS7-Gao single 99, RGS16-Gao conf 100, RGS4-Gao confirm 100 and RGS19-Gao conf 93.
`C/C(CC(=O)Nc1ccc2c(c1)OCO2)=N\NC(=O)C(c1ccccc1)c1ccccc1` gave RGS4-Gao reg 87, Avidin bead fluor 1, GSH bead fluor 13, RGS16-Gao 15*, RGS8-Gao reg 67, RGS7-Gao reg 86, RGS4-Gao HTS 87*, Avidin counter 0, RGS8-Gao confirm 107, RGS7-Gao single 104, RGS16-Gao conf 108, RGS4-Gao confirm 102 and RGS19-Gao conf 108.
Screening CCOC(=O)CN(C(=O)CSc1nnc2c(n1)[nH]c1ccccc12)c1ccccc1 returned RGS4-Gao reg 102, Avidin bead fluor 3, GSH bead fluor 22, RGS16-Gao 97, RGS8-Gao reg 101 and RGS7-Gao reg 98.
For CC(NC(=O)Cc1ccc(-c2ccccc2)cc1)c1ccccc1 (configuration not stated) the results were RGS4-Gao reg 152*[activator], Avidin bead fluor 358*, GSH bead fluor 24, RGS16-Gao 222, RGS8-Gao reg 106, RGS7-Gao reg 263*[activator], Avidin counter -2, RGS8-Gao confirm 96, RGS7-Gao single 123, RGS16-Gao conf 93, RGS4-Gao confirm 98 and RGS19-Gao conf 100.
`CCN1C(=O)C2(SC(NC(C)=O)=NN2C(C)=O)c2cc(C)cc(C)c21` (configuration not stated) gave RGS4-Gao reg 75, Avidin bead fluor 6, GSH bead fluor 5, RGS16-Gao 8, RGS8-Gao reg 76 and RGS7-Gao reg 77.
`Cc1ccc(C)c(NC(=O)CSc2nnc(-c3ccccc3)n2N)c1` gave RGS4-Gao reg 119, Avidin bead fluor 6, GSH bead fluor 27, RGS16-Gao 428, RGS8-Gao reg 141*[activator], RGS7-Gao reg 112, RGS4-Gao HTS 119*, Avidin counter -1, RGS8-Gao confirm 100, RGS7-Gao single 95, RGS16-Gao conf 101, RGS4-Gao confirm 98 and RGS19-Gao conf 91.
